# Only some compounds are listed: those with a hit (about 6.6% of all), similar ones and a draw of the others.
# HT1080 IDH1KD tx = toxicity to HT-1080 IDH1 knockdown cells (counter line) | HT-1080 IDH1 knockdown viability, ATP luminescence, 48 h | Potency, µM (doses to about 46.1 µM), most hits filed as cytotoxic | hit rate 2% among 360,000 | AID 686971
#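 Luminescent ATP read-out (CellTiter-Glo, 10 min at room temperature) after 48 h compound exposure at 37 °C gave viability of IDH1-knockdown HT-1080 cells. Activity was normalised to DMSO and cell-free wells, then fitted as concentration-response curves.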
# TGFb inhibitor = blocks TGF-b signaling; HepG2 CAGA-GFP TGF-b/SMAD3 reporter, GFP fluorescence, 18 h; TGF-beta stimulated, 500 pg/mL final; Potency, µM (series often up to 46.1 µM), hits mostly inhibitors; hit rate 1.2% among 410,000; AID 588855; further: nearly all actives have a fitted effect of over 65% in size
#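 HEPG2 CAGA-GFP reporter cells (1000/well, DMEM with 1% FBS) received compounds, then recombinant TGF-beta at 500 pg/mL final for 18 hours at 37 degrees C. Per-cell GFP summed per well was normalised to unstimulated and stimulated DMSO controls before curve fitting.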
# KB-3-1 cytotox = KB-3-1 parental cell cytotoxicity. KB-3-1 viability, CellTiter-Glo ATP luminescence, 72 h. Potency, µM (highest dose often 46.1 µM), hits mostly cytotoxic. hit rate 1.4% among 400,000; further: nearly all actives have a fitted effect of over 60% in size
#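 Viability of parental KB-3-1 cells, measured by CellTiter-Glo luminescence, followed a 72 h incubation at 37 °C with pinned compounds in phenol-red-free DMEM containing 10% FBS.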
# HepG2 viability = counter-screen for TGF-b inhibitors: cytotoxicity in HepG2 cells; Potency, µM (series often up to 46.1 µM), hits mostly cytotoxic; hit rate 0.76% among 410,000; HepG2 CAGA-GFP viability, ATP luminescence, 18 h
#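 CellTiter-Glo luminescence gave cytotoxicity after 18 hours at 37 degrees C. The cells were HepG2 CAGA-GFP in 1% FBS DMEM, stimulated with 500 pg/mL TGF-beta after compound addition. %Activity was normalised to no-cell wells (complete cell-killing) and DMSO (no toxicity), and curves were fitted and classified.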
# KB-V1 cytotox = kills drug-selected multidrug resistant KB-V1 cells. KB-V1 MDR cells viability, CellTiter-Glo, 72 h. Potency, µM (doses to about 46.1 µM), most hits filed as cytotoxic. hit rate 3.4% among 400,000. AID 1347076; further: nearly all actives have a fitted effect of over 60% in size
#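 Compound-treated KB-V1 multidrug-resistant cells, 72 h, 37 degrees C; viability by CellTiter-Glo. Fitted qHTS curves give the values.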
# HT1080NT lethal = kills 2HG-producing HT-1080-NT fibrosarcoma cells. HT-1080-NT fibrosarcoma viability, CellTiter-Glo ATP luminescence, 48 h. Potency, µM (titrated, usually from 46.1 µM), hits mostly cytotoxic. hit rate 1.6% among 360,000. AID 686970;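 further: NT is the 2HG producing partner of a matched IDH1 knockdown line; nearly all actives have a fitted effect of over 55% in size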
#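 Viability of the 2HG-overproducing fibrosarcoma line after 48 hours of compound exposure at 37 degrees C was determined by luminescence with CellTiter-Glo, and concentration-effect curves were then fitted and categorized.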
# A number is an active result; 0 = inactive; ? = inconclusive; - = no result given; [ ] = remark or other dose. The call rests on the fitted dose curve; in most records, active means well fitted curve in the direction sought with a large enough effect; inconclusive means small, poorly fitted or top-dose-only effect, or another doubt; inactive means no such curve, though single readings can be large; an effect the other way counts as inactive or inconclusive.
SMILES,HT1080 IDH1KD tx,TGFb inhibitor,KB-3-1 cytotox,HepG2 viability,KB-V1 cytotox,HT1080NT lethal
Nc1c(C(=O)NCc2ccc3c(c2)OCO3)c2nc3ccccc3nc2n1CCCN1CCOCC1,0[9.24 µM],?,0,11.2µM,0,?
c1cc2c(cc1C1CCCCC1)c1c3n2CCCNC3CCC1 (centres undefined),21µM,0,18µM,13µM,?,16µM
CCOC(=O)c1cc(CC)sc1NC(=O)C1CC(=O)NN1Cc1ccccc1 (centres undefined),21µM,?,0,0,0,?
COc1cc(F)ccc1CN1CCC(C(=O)Nc2ccc(Oc3ccccc3)nc2)CC1,21µM,0,?,0,?,?
CC1=C(C(=O)Nc2ccccc2)C(c2ccncc2)n2nc(SCc3ccccc3Cl)nc2N1 (centres undefined),-,0,0,0,0,-
CCCCN(C)C(=O)C1CCCN(c2ncnc3onc(-c4ccc(F)cc4)c23)C1 (centres undefined),-,0,0,0,0,-
CCc1cc(-c2nnn(CCC3COCCO3)c2CC)ccc1-c1cn(Cc2ccccc2)nn1 (centres undefined),0,?,?,0,1.84µM,0
COc1ccc(CNc2cc(C)ccc2C)c(OC)c1OC,0,0,0,0,14.6µM,0
O=C1c2ccccc2C(=O)c2c(Nc3ccc(CCO)cc3)ccc(O)c21,0,0,0,0,0,0
CN(C)C(CNC(C(=O)Nc1ccc([N+](=O)[O-])cc1Br)c1ccccc1)c1ccccc1 (centres undefined),23.1µM,0,0,0,0,23.1µM
CN(C)CCNc1nc2sc3c(c2c(=O)n1-c1ccc(F)cc1)CCCCC3,?,?,0,0,0,23.1µM
CC(=O)c1ccc(N2CCN(C(=O)C3CCN(S(=O)(=O)c4c(C)noc4/C=C/c4ccccc4F)CC3)CC2)cc1,-,0,-,0,-,-
O=C(CNc1cccc([N+](=O)[O-])c1)N/N=C/c1ccc([N+](=O)[O-])o1,?,7.1µM,?,0,?,?
Cc1ccc(C)c(S(=O)(=O)ON2C(=O)c3ccccc3C2=O)c1,13µM,?,?,0,0,?
COc1ccc2ccccc2c1CNC(C)c1ccccc1 (centres undefined),?,0,0,0,0,0
COc1ccccc1NC(=O)CSc1nc(-c2cccc(Cl)c2)nc2c1Cc1c(CO)cnc(C)c1O2,-,0,0,0,0,-
O=c1c(S(=O)(=O)c2ccc(Cl)cc2)cn(Cc2ccccc2)c2ccc(F)cc12,?,0,0,0,4.1µM,0
CCc1ccc(S(=O)(=O)/N=C2\C=C(NS(=O)(=O)c3ccccc3)C(=O)c3ccccc32)cc1,0,?,0,0,0,0
COc1ccc(C2=NOC(C(=O)N3CCCCCC3)C2)cc1OC (centres undefined),0,0,0,0,18.4µM,0
O=C(CSc1n[nH]c(-c2ccc(Cl)cc2Cl)n1)Nc1ccccn1,0,0,0,0,16.4µM,0
N#CCCN(CCCN1CCOCC1)CN1C(=O)c2ccccc2C1=O,0,0,0,0,0,0
CN(Cc1ccc(F)cc1)S(=O)(=O)c1nnc(NC(=O)c2ccc(F)cc2)s1,-,?,?,0,0,-
COc1ccc(C(=O)/C=C2\Sc3ccccc3N2C)cc1,0,0,0,0,?,0
COC(=O)N/N=C/c1ccc([N+](=O)[O-])s1,?,?,0,0,?,0
N#Cc1ccc(-c2nc3ccc(Br)cn3c2Cc2ccccc2)cc1,0,0,21µM,0,0,0
SMILES,HT1080 IDH1KD tx,TGFb inhibitor,KB-3-1 cytotox,HepG2 viability,KB-V1 cytotox,HT1080NT lethal
S=C(NN=Cc1ccccn1)N(Cc1ccccn1)Cc1ccccn1,?,?,6.51µM,0,?,0
CC(C)(C)C(=O)Nc1c(C(=O)N2CCN(c3ccc(F)cc3)CC2)oc2ccccc12,-,0,0,0,0,-
CCOc1ccc(-c2nc(CSCC(=O)N3CCN(c4cccc(C(F)(F)F)c4)CC3)c(C)o2)cc1,-,?,?,0,18.4µM,-
Oc1ccc(-c2nnc(SCC3CCCCC3)o2)cc1,0,0,0,11.2µM,0,0
C=C(C)c1cccc(C(C)(C)NC(=O)Nc2ccc(C(C)=O)cc2)c1,0,0,0,0,18.4µM,0
Cc1c(Cl)c([N+](=O)[O-])nn1CCCC(=O)Nc1c(Cl)cccc1Cl,0,0,0,0,7.3µM,0
Cc1ccc(NC(=O)C2CCCN(c3ncnc4c3nc3n4CCCCC3)C2)c(Br)c1 (centres undefined),-,0,0,0,0,-
O=C(Nc1cccc2c1CCCC2)c1cc([N+](=O)[O-])ccc1Cl,20.6µM,?,23.1µM,0,?,16.4µM
Cc1cc2oc(=O)cc(CN3CCN(c4ccccc4)CC3)c2cc1Cl,0,0,0,0,0,0
COc1ccc(-c2onc(C)c2C)cc1S(=O)(=O)NCc1ccc(C)o1,-,0,-,0,-,-
CCS(=O)(=O)c1nnnn1-c1ccccc1S(C)(=O)=O,12.6µM,11.2µM,0,0,0,17.8µM
FC(F)Sc1ccc(-n2cc(-c3ccc(Cl)cc3)[n+]3c2CCC3)cc1,0,0,18µM,0,0,0
Cc1ccc(Cc2c(C)nc3nc(SCC(=O)NCc4ccco4)nn3c2C)cc1,2.59µM,0,4.61µM,0,8.2µM,?
O=C(Nc1nsc(-c2ccccc2)n1)c1ccc(F)cc1,0,0,0,2.82µM,0,0
CCCCOc1cccc(C(=O)N(Cc2sccc2C)C2CCS(=O)(=O)C2)c1 (centres undefined),-,-,-,0,-,-
COc1nccnc1NS(=O)(=O)c1ccc(N=Cc2c(C)[nH]n(-c3ccccc3)c2=O)cc1,0,0,0,0,0,0
O=C(NCC1(c2ccccc2)CCCC1)C(=O)Nc1cccc(Br)c1,-,0,-,0,-,-
Cc1c(Cl)cccc1NS(=O)(=O)c1cc2c(cc1Cl)CCC(=O)N2,-,-,0,-,0,-
Cc1csc(SCCn2c(N3CCN(c4ccccc4)CC3)nc3c2c(=O)[nH]c(=O)n3C)n1,0,0,0,0,21µM,0
Cc1ccc(CNC(=O)CCN2C(=O)COc3ccc(C)cc32)cc1,-,0,0,0,0,-
O=C(N/N=C/c1cn(Cc2ccccc2)c2ccccc12)c1cccnc1,0,2.8µM,0,0,0,0
COc1ccccc1/C=C\C(=O)NCC(=O)N/N=C/c1ccc(O)cc1O,9.2µM,?,0,0,0,?
Clc1ccc(-n2cc(-c3ccc(Br)cc3)[n+]3c2CCCCC3)cc1,?,0,?,0,0,0

# Bioassay records (PubChem)
